PubChem BioAssay (NCATS)
Results filed as inconclusive are left out. Calls of active or inactive are those of the source. Calls come from the whole dose curve; as a rule, active = well fitted cell-killing curve with a large enough effect; inconclusive = small, poorly fitted or top-dose-only effect, or effect the other way; inactive = no such curve, though single readings can be large or run the other way.
Note: nearly all actives have a fitted effect of over 40% in size.
Potency is the fitted concentration of half-maximal effect.

Assay: Quantitative High-Throughput drug screen in 47 multiple myeloma cell lines against the NCATS MIPE library collection: L363_DSMZ cell viability assay (AID 1918984)
Settings: L363 myeloma viability, CellTiter-Glo ATP luminescence, 48 h; series mostly up to 45.8 µM
Method in brief: (§1)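 ATP-based CellTiter-Glo luminescence after 48 h drug exposure (37 °C, 5% CO2) of 500 myeloma cells per well. DMSO-only wells set 100% viability, media-only wells 0%; MIPE 4.0 library added by pin tool.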
With `C[C@@H]1CC[C@H]2[C@@H](C)C(=O)O[C@@H]3O[C@@]4(C)CC[C@H]1[C@]32OO4` the Potency was “inactive”.
In the case of `CO[C@H]1CCC(O[C@H]2C[C@H]([C@]3(C)CC[C@]4(C[C@H](O)[C@@H](C)[C@@H]([C@@H](C)C=C(C)C(=O)[C@H](C)C[C@H](C)C(=O)O)O4)O3)O[C@]3(O[C@@H]([C@H]4O[C@@](O)(CO)[C@H](C)C[C@H]4C)C[C@H]3C)[C@H]2C)O[C@H]1C` (stereo partly specified), the Potency is reported as 148 nM (active).
In the case of `O=c1[nH]c2ccccc2n1C1CCN(Cc2ccc(-c3[nH]c4cc5ncnc5cc4nc3-c3ccccc3)cc2)CC1`, the Potency is reported as 5900 nM (active).
For `CC(C)(O)C=CC(=O)[C@](C)(O)[C@H]1[C@H](O)C[C@]2(C)[C@@H]3CC=C4[C@@H](C=C(O)C(=O)C4(C)C)[C@]3(C)C(=O)C[C@@]12C`, the Potency was 20.9 nM (active).
For `CC[C@@]1(O)C(=O)OCc2c1cc1n(c2=O)Cc2cc3ccccc3nc2-1`, the Potency was 296 nM (active).
For `CN1CCN(c2ccc([N+](=O)[O-])c3no[n+]([O-])c23)CC1`, the Potency was 8330 nM (active).

Assay: Quantitative High-Throughput drug screen in 47 multiple myeloma cell lines against the NCATS MIPE library collection: KMS34_JCRB cell viability assay (AID 1918985)
Settings: KMS34 myeloma viability, CellTiter-Glo ATP luminescence, 48 h; series mostly up to 45.8 µM
Method in brief: as §1
In the case of `C1=C2CCCN[C@H]2[C@@H]2C[C@H]1[C@@H]1CCCCN1C2`, the Potency is reported as “inactive”.
In the case of `CC(=Cc1csc(C)n1)[C@@H]1C[C@H]2O[C@@H]2CCC[C@H](C)[C@@H](O)[C@@H](C)C(=O)C(C)(C)[C@@H](O)CC(=O)O1`, the Potency is reported as “inactive”.
For `C[C@@H]1CC[C@H]2[C@@H](C)C(=O)O[C@@H]3O[C@@]4(C)CC[C@H]1[C@]32OO4`, the Potency was 2960 nM (active).
With `CO[C@H]1CCC(O[C@H]2C[C@H]([C@]3(C)CC[C@]4(C[C@H](O)[C@@H](C)[C@@H]([C@@H](C)C=C(C)C(=O)[C@H](C)C[C@H](C)C(=O)O)O4)O3)O[C@]3(O[C@@H]([C@H]4O[C@@](O)(CO)[C@H](C)C[C@H]4C)C[C@H]3C)[C@H]2C)O[C@H]1C` (stereo partly specified) the Potency was 1180 nM (active).
With `COC1=CC(C)=C[C@@H](C)[C@@H](O)[C@@H](C)CC(C)=CC=C[C@H](OC)[C@H]([C@@H](C)[C@@H](O)[C@H](C)[C@@]2(O)C[C@@H](O)[C@H](C)[C@@H](C(C)C)O2)OC1=O` the Potency was 3 nM (active).
For `O=c1[nH]c2ccc(Cl)cc2c(N[C@@H]2CN3CCC2CC3)c1-c1nc2ccccc2[nH]1`, the Potency was 74.3 nM (active).
For `CC(C)(C)[C@]1(O)C[C@@H]2OC(=O)C[C@@]23C(=O)O[C@@H]2OC(=O)[C@H](O)C213` (stereo partly specified), the Potency was “inactive”.
With `COc1ccc(N(C(=O)Oc2c(C)cccc2C)c2ccnc(Nc3ccc(N4CCN(C)CC4)cc3)n2)c(OC)c1` the Potency was 1050 nM (active).
For `C[C@@H]1[C@H](O)[C@@H](C)C=CC=CCCC=CC=CC=CC=C[C@H](O[C@H]2O[C@@H](C)[C@H](O)[C@@H](N)[C@@H]2O)CC2O[C@](O)(C[C@@H](O)[C@H](O)CC[C@@H](O)C[C@@H](O)C[C@@H](O)CC(=O)O[C@H]1C)C[C@H](O)[C@H]2C(=O)O`, the Potency was “inactive”.
With `C[C@H]1CCCC=CC2C[C@H](O)C[C@@H]2[C@H](O)C=CC(=O)O1` (stereo partly specified) the Potency was “inactive”.
With `CC1=C(O)C(=O)C=C2C1=CC=C1[C@@]2(C)CC[C@@]2(C)[C@@H]3C[C@](C)(C(=O)O)CC[C@]3(C)CC[C@]12C` the Potency was 743 nM (active).
In the case of `CCN1CCN(C(=O)Cc2ccc(Nc3ncc(F)c(Nc4ccc(C(=O)Nc5ccccc5Cl)cc4)n3)cc2)CC1`, the Potency is reported as 4180 nM (active).
For `O=S(=O)(F)Cc1ccccc1`, the Potency was “inactive”.
In the case of `CC(C)[C@]12O[C@@H]1[C@@H]1O[C@]13[C@]1(O[C@H]1C[C@@H]1C4=C(CC[C@@]13C)C(=O)OC4)[C@H]2O`, the Potency is reported as “inactive”.
With `CCCC[N+]1(C)[C@H]2CC(OC(=O)[C@H](CO)c3ccccc3)C[C@H]1[C@H]1O[C@H]12` (stereo partly specified) the Potency was “inactive”.
In the case of `O=C(Nc1ccncc1)C(=O)c1cn(Cc2ccc(Cl)cc2)c2ccccc12`, the Potency is reported as 46.9 nM (active).
In the case of `CSCC[C@@H](NC(=O)[C@@H](Cc1ccccc1)NC(=O)CNC(=O)CNC(=O)[C@@H](N)Cc1ccc(O)cc1)C(=O)O`, the Potency is reported as “inactive”.
In the case of `COCC1(CO)C(=O)C2CCN1CC2` (stereo unspecified), the Potency is reported as 590 nM (active).
With `c1ccc2c(CN3CCNCC3)cccc2c1` the Potency was “inactive”.
For `CCc1c(C(=O)C(N)=O)c2c(OCC(=O)O)cccc2n1Cc1ccccc1`, the Potency was “inactive”.
For `C=CCON=C(C[C@H]1O[C@@H]2O[C@]3(C)CC[C@@H]4[C@H](C)CC[C@@H]([C@H]1C)[C@@]24OO3)[C@H]1O[C@@H]2O[C@]3(C)CC[C@H]4[C@H](C)CC[C@@H]([C@@H]1C)[C@@]24OO3`, the Potency was 264 nM (active).
For `COc1ccc2c(c[n+](C)c3c4cc5c(cc4ccc23)OCO5)c1OC`, the Potency was 4180 nM (active).
With `Cc1[nH]nc2ccc(-c3cncc(OC[C@@H](N)Cc4c[nH]c5ccccc45)c3)cc12` the Potency was 1320 nM (active).
In the case of `CC(C)(O)C=CC(=O)[C@](C)(O)[C@H]1[C@H](O)C[C@]2(C)[C@@H]3CC=C4[C@@H](C=C(O)C(=O)C4(C)C)[C@]3(C)C(=O)C[C@@]12C`, the Potency is reported as 33.2 nM (active).
With `CC[C@@H]1[C@@H](C)O[C@@](O)([C@@H](C)[C@H](O)[C@H](C)[C@H]2OC(=O)C=CC=C[C@@H](C)[C@@H]([C@@H](C)[C@@H](O)[C@H](C)[C@@]3(O)C[C@H](O[C@H]4C[C@H](O)[C@H](O)[C@H](C)O4)[C@H](CC)[C@@H](C)O3)OC(=O)C=CC=C[C@@H]2C)C[C@H]1O[C@H]1C[C@H](O)[C@H](O)[C@H](C)O1` the Potency was 935 nM (active).
In the case of `CC[C@@]1(O)C(=O)OCc2c1cc1n(c2=O)Cc2cc3ccccc3nc2-1`, the Potency is reported as 209 nM (active).
For `CCOC(=O)Nc1ccc(NCc2ccc(F)cc2)cc1N`, the Potency was “inactive”.
With `CN1CCN(c2ccc([N+](=O)[O-])c3no[n+]([O-])c23)CC1` the Potency was 14800 nM (active).
In the case of `C[C@@H]1O[C@@H](O[C@@H]2C=C3CC[C@@H]4[C@@H](CC[C@]5(C)[C@H](c6ccc(=O)oc6)CC[C@@]45O)[C@@]3(C)CC2)[C@H](O)[C@H](O)[C@H]1O`, the Potency is reported as 33.2 nM (active).
With `CC=C(C)C(=O)O[C@H]1C(C)=C2[C@@H]3OC(=O)[C@@](C)(O)[C@@]3(O)[C@@H](OC(=O)CCC)C[C@](C)(OC(C)=O)[C@@H]2[C@@H]1OC(=O)CCCCCCC` the Potency was 16.6 nM (active).
